Bioassay records as filed in PubChem.
Compounds with a hit are over-represented: about 3.8% of the library has one in this group of screens.
ELG1 DNA repair: inhibitors of ELG1-dependent DNA repair in HEK293T cells. HEK293T ELG1-luciferase reporter, luminescence, 16 h; DNA damage induced by 5-fluorouridine. hit rate 2.3% among 330,000. Potency, µM (top dose mostly 46.1 µM), without a hit: at the top dose activity change, negative = inhibition, actives largely listed as inhibitors. AID 504467; note: % is set by controls: 0 for no effect and ±100 for the full control effect; nearly all actives have a fitted effect of over 55% in size
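DMSO vehicle served as the neutral condition. Each well held 2,000 cells given 5-fluorouridine plus compound; after 16 hr at 37 °C/5% CO2, ONE-Glo was added and luciferase measured 30 min later.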
A549 viability: A549 cytotoxicity, counter-screen for Nrf2 inhibitors; hit rate 0.16% among 390,000; Potency, µM (top dose mostly 46 µM), inactives show top-dose activity change, negative = cytotoxicity, actives largely listed as inhibitors; A549 ARE-Fluc cells, CellTiter-Fluor viability, 18-24 h; AID 504648; note: % is set by controls: 0 for no effect and ±100 for the full control effect
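Cytotoxicity counterscreen: CellTiter-Fluor fluorescence was measured in A549 ARE_Fluc cells after 18-24 h of compound exposure in a concentration series. The subsequent BugLite luminescent read reports ARE-luciferase activity.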
IDH1 R132H inh: human IDH1 R132H inhibition; O75874; IDH1-R132H enzyme, NADPH consumption, diaphorase/resazurin fluorescence; Potency, µM (series often up to 76.6 µM), inactives show top-dose activity change, negative = inhibition, hits mostly inhibitors; hit rate 0.093% among 390,000; note: % is set by controls: 0 for no effect and ±100 for the full control effect; nearly all actives have a fitted effect of over 65% in size
Target sequence (O75874 whole entry R132H, stated change not applied): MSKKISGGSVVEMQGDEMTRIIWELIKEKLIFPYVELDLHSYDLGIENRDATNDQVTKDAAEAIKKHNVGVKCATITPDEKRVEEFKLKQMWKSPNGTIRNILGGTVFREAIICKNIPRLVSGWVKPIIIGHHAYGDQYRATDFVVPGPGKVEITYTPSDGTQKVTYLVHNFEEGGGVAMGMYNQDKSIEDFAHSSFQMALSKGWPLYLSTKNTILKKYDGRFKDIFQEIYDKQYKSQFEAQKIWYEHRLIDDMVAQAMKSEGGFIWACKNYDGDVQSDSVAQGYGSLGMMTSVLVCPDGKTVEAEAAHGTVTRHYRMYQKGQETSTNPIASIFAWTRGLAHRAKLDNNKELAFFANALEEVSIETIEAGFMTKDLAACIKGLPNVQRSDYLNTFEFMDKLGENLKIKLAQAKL
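IDH1-R132H (0.5 ug/mL dispensed) in pH 7.5 Tris buffer was preincubated 30 min with compound, then given a substrate mix of 0.016 mM NADPH and 2 mM alpha-KG for 80 min at room temperature; remaining NADPH was read by diaphorase/resazurin fluorescence.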
Nrf2 inh: inhibitors of Nrf2 signaling; A549 ARE-Fluc reporter, luciferase luminescence, 18-24 h; Potency, µM (series often up to 46 µM), for the others: at the highest dose activity change, negative = inhibition, usual class: inhibitors; hit rate 2.1% among 360,000; note: % is set by controls: 0 for no effect and ±100 for the full control effect; nearly all actives have a fitted effect of over 60% in size
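Concentration-response testing used A549 ARE_Fluc cells at 5000 cells/well. Following an 18-24 h compound incubation, viability was read by fluorescence (Ex 405/Em 525) and luciferase output by luminescence.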
Nrf2 activator: activates Nrf2 signaling; AREc32 ARE-luciferase reporter (MCF7-derived line), luminescence, 24 h; Potency, µM (doses to about 46.1 µM), for inactives: top-dose activation, actives largely listed as activators; hit rate 0.31% among 410,000; AID 624171; note: % of control where 0% means no effect; nearly all actives have a fitted effect of over 65% in size
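ARE-driven firefly luciferase activity in AREc32 cells measured after a 24 hr compound exposure at 37 deg C, using Steady-Glo reagent and a 30 min room-temperature hold.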
* = called active by the depositor; ? = inconclusive; / = no result shown; ! = a repeat was not active; [ ] = dose if it differs, or a comment. Calls come from the whole dose curve; as a rule, active = well fitted curve in the direction sought with a large enough effect; inconclusive = small, poorly fitted or top-dose-only effect, or another doubt; inactive = no such curve, though single readings can be large; an effect the other way counts as inactive or inconclusive. Potency is the fitted concentration of half-maximal effect.

SMILES	ELG1 DNA repair	A549 viability	IDH1 R132H inh	Nrf2 inh	Nrf2 activator
CC(C)Oc1ccc(CNC(=O)c2ccc(CS(=O)Cc3ccccc3Cl)o2)cc1 (stereo not drawn)	/	1.5%	-6.5%	?	3.2%
COc1cccc(CNC(=O)c2ccc(-c3nc(CS(=O)(=O)c4ccccc4)c(C)o3)cc2)c1	/	7.4%	-4.9%	23.1µM*	0.5%
Cc1c(P(=S)(c2ccccc2)c2ccccc2)c2ccccc2n1CCc1ccccc1	/	-0.2%	/	3.0%	/
O=C(c1ccc(F)cc1)N1CCC(c2nc(-c3ccc(S(=O)(=O)N4CCCC4)cc3)no2)CC1	/	0.3%	-3.0%	-25.5%	-0.5%
CCCCOc1ccc(C(=O)Oc2cccnc2)cc1	-1.2%	1.4%	-5.7%	-5.8%	0.0%
Cn1c(/C=C/c2ccc([N+](=O)[O-])o2)nc2ccccc2c1=O	?	?	5.7%	20.6µM*	?
O=C(C1CCCN(c2nnc(-n3cccc3)s2)C1)N1CCN(c2ccccc2)CC1 (stereo not drawn)	16.4µM*	1.6%	11.8%	9.1%	-0.6%
O=C(C1CCC(CNc2c(N3CCCCC3)c(=O)c2=O)CC1)N1CCc2ccccc2C1 (stereo not drawn)	?	2.7%	1.1%	?	3.8%
Cc1cccc(N2CCN(S(=O)(=O)c3ccc4[nH]c(=O)ccc4c3)CC2)c1C	?	-25.1%	-12.7%	18.4µM*	0.9%
CCCCCCn1c(N2CCN(c3ccccc3)CC2)nc2c1c(=O)n(C)c(=O)n2C	-25.3%	?	-9.4%	23.1µM*	-0.6%
CC(C)OCCCNC(=O)c1nn(C)c2c1CSc1ccccc1-2	/	4.0%	11.5%	-21.6%	1.8%
Cc1cc(C(=O)COC(=O)Cc2n[nH]c(=O)c3ccccc23)c(C)n1-c1cccc(C(F)(F)F)c1	23.1µM*	-4.5%	-0.5%	-23.7%	4.8%
O=C(N/N=C/c1cc([N+](=O)[O-])ccc1O)c1c[nH]c2ccccc12	8.2µM*	-3.7%	-8.1%	-20.3%	-0.4%
COc1cc2ncnc(N(C)Cc3cccs3)c2cc1-c1ccc2c(c1)OCO2	/	7.8%	/	-9.6%	/
c1ccc(CN2CCN(c3nc(NCc4ccco4)c4ccccc4n3)CC2)cc1	?	?	0.2%	23.1µM*	7.5%
Cc1ccc(C)c2[nH]c(=O)c(C(c3nnnn3C(C)(C)C)N3CC=C(c4ccc(F)cc4)CC3)cc12 (stereo not drawn)	7.31µM*	4.6%	7.3%	-16.8%	?
CCc1ccc(C(O)c2ncc(-c3ccc(C)cc3)[nH]2)cc1 (stereo not drawn)	/	/	/	/	7.5%
Cc1ccccc1C(=O)/C(C#N)=N/Nc1c(C)n(C)n(-c2ccccc2)c1=O	-6.4%	18.4µM*	-0.9%	8.2µM*	-0.1%
O=C(Cc1ccccc1)Nc1ccc(NC(=O)C2CCCCC2)nc1	5.17µM*	-1.4%	3.8%	-10.7%	-0.8%
CCOc1ccc(-c2noc(CCCC(=O)NC3CCCCC3)n2)cc1OC	1.7%	-9.2%	1.7%	?	-0.3%
c1ccc2c(c1)[nH]c1c(N3CCC4(CC3)OCCO4)ncnc12	20.6µM*	-17.6%	1.6%	13µM*	3.4%
C=CC[C@H](CC(=O)N(CCO)Cc1ccccc1)C(=O)N[C@H](COC(=O)[C@@H](CC=C)Cc1ccc(F)cc1)Cc1ccccc1	20.6µM*	?	-5.9%	?	-4.5%
N#Cc1nc(COc2cccc(Cl)c2)oc1NCCc1ccccc1	/	-6.2%	-3.5%	6.4%	7.4%
Cc1ccc(NC(=O)Nc2nnc(SCC(=O)N(C(C)C)C(C)C)s2)cc1	/	-3.3%	-1.2%	/	-0.2%
COCCCNc1nc(N)c([N+](=O)[O-])c(Nc2ccccc2OC)n1	?	6.1%	0.3%	?	2.9%
SMILES	ELG1 DNA repair	A549 viability	IDH1 R132H inh	Nrf2 inh	Nrf2 activator
CCN1/C(=C/C=C/c2oc3ccc(-c4ccccc4)cc3[n+]2CC)Oc2ccc(-c3ccccc3)cc21	11.6µM*	14.6µM*	0.4%	5.8µM*	-2.0%
N#Cc1ccc(CN2CCN(C(=O)c3ccc(S(=O)(=O)N4CCCCCC4)cc3)CC2)cc1	?	-9.1%	12.4%	16.4µM*	-0.3%
COc1ccc(C(O)c2nc(-c3cnn(C)c3)cs2)cc1 (stereo not drawn)	/	/	/	/	0.4%
O=C(Nc1ccc(Cl)cc1)/C(=C/c1cccc(O)c1)c1nc2ccccc2s1	25.9µM*	?	-6.3%	?	?
O=C(CSCC(=O)Nc1nc(-c2ccc3c(c2)OCO3)cs1)Nc1nccs1	-16.8%	1.6%	-3.0%	20.6µM*	2.8%
CCN(c1ccccc1)S(=O)(=O)c1cccc(C(=O)NCc2ccncc2)c1	-9.6%	-0.7%	-0.9%	?	-0.4%
COc1ccc(-c2nc(-c3ccc(NC(=O)c4ccncc4)cc3)no2)cc1OC	?	0.1%	-4.6%	13µM*	0.3%
COc1cccc(CN(Cc2ccco2)S(=O)(=O)c2ccc(S(=O)(=O)NCc3ccccc3)cc2)c1OC	11.6µM*	-1.0%	-1.1%	/	0.3%
Cc1ccc(Nc2nc(N)nc(CN3CCN(c4ccccc4)CC3)n2)cc1Cl	?	-25.5%	2.9%	?	4.7%
CN(C)C(=O)c1ccc(-c2cc3onc(-c4ccccc4)c3c(=O)n2C)cc1	?	-4.4%	9.8%	?	4.6%
O=C(Nc1ccc(Cl)cc1)N1CCN(C(=O)C2CCCO2)CC1 (stereo not drawn)	1.1%	-1.2%	2.2%	-13.0%	-0.6%
CCOc1cc(NC(=S)NCC2CCCO2)c(OCC)cc1NC(=O)c1ccccc1C (stereo not drawn)	-12.3%	-6.5%	3.7%	?	0.1%
COc1ccc(CCN2C(=O)C(Oc3ccccc3C)C2c2ccc3c(c2)OCO3)cc1 (stereo not drawn)	16.4µM*	-15.4%	5.0%	?	-1.1%
Cc1cccc(N2CCN(C(=O)c3cc(S(=O)(=O)N4CCCC4)cn3C)CC2)c1C	-1.7%	-6.7%	-1.3%	18.4µM*	-2.4%
CCCCN(CC)C(=O)CSc1nc2n[nH]c(C)c2c(=N)n1-c1ccc(CC)cc1	/	-19.1%	-7.9%	/	-2.9%
Cc1c(OC(C)C(=O)NCc2ccncc2)ccc2c3c(c(=O)oc12)CCCC3 (stereo not drawn)	?	-1.4%	1.3%	23.1µM*	0.2%
COC(=O)Cn1c(SCCOc2ccccc2Cl)nc2ccccc21	/	-9.7%	-3.0%	23.1µM*	3.2%
CCOC(=O)N1CCC(N2Cc3cccc(C(=O)NCc4ccc5c(c4)OCO5)c3C2=O)CC1	23.1µM*	-7.4%	9.9%	-7.5%	-0.3%
O=C(/C=C/c1ccco1)Nc1ccc(-c2nc3ccccc3[nH]2)cc1	?	23.1µM*	2.7%	-4.5%	?
Cc1ccc2[nH]c3c(N4CCN(Cc5ccccc5)CC4)ncnc3c2c1	?	?	-1.0%	9.2µM*	-1.5%
Cc1cc(/C=N/n2c(COc3ccccc3C)nc3ccccc3c2=O)c(O)c([N+](=O)[O-])c1	3.0%	?	-13.9%	8.2µM*	2.5%
